This passage reports Potency results from PubChem BioAssay (NCATS).

A short description of assay [1]: qHTS for Inhibitors of the Functional Ribonucleoprotein Complex (vRNP) of Lassa (LASV) Arenavirus: LASV Primary Screen - GLuc reporter signal (AID 1347082; calls by dose curve; tested in HEK293 reporter line; also: nearly all actives have a fitted effect of over 60% in size).
Assay [2] in a line: qHTS for Inhibitors of the Functional Ribonucleoprotein Complex (vRNP) of Lassa (LASV) Arenavirus: Viability assay - alamar blue signal for LASV Primary Screen (AID 1347083; calls by dose curve; tested in HEK293 reporter line; also: nearly all actives have a fitted effect of over 80% in size). On the technique in general: In qHTS, concentration-response curves come from the screen itself.
A short description of assay [3]: qHTS for Inhibitors of the Functional Ribonucleoprotein Complex (vRNP) of Lymphocytic Choriomeningitis Arenaviruses (LCMV): Viability assay - alamar blue signal for LCMV Primary Screen (AID 1347085; calls by dose curve; tested in HEK293 reporter line; also: nearly all actives have a fitted effect of over 80% in size).
Assay [4] deals with Nucleoprotein (Lymphocytic choriomeningitis virus (strain Armstrong)) (UniProt P09992). Briefly: qHTS for Inhibitors of the Functional Ribonucleoprotein Complex (vRNP) of Lymphocytic Choriomeningitis Arenaviruses (LCMV): LCMV Primary Screen - GLuc reporter signal (AID 1347086). Also: nearly all actives have a fitted effect of over 70% in size.

Molecules are shown by their SMILES. Records with an inconclusive call do not appear. Values without a mark were called inactive. Active and inactive are the calls of the source. Unless noted, calls follow the shape of the full dose curve.
Potency is read from the fitted curve at half-maximal effect.

Nucleoprotein (Lymphocytic choriomeningitis virus (strain Armstrong)), sequence (P09992 whole entry, looked up): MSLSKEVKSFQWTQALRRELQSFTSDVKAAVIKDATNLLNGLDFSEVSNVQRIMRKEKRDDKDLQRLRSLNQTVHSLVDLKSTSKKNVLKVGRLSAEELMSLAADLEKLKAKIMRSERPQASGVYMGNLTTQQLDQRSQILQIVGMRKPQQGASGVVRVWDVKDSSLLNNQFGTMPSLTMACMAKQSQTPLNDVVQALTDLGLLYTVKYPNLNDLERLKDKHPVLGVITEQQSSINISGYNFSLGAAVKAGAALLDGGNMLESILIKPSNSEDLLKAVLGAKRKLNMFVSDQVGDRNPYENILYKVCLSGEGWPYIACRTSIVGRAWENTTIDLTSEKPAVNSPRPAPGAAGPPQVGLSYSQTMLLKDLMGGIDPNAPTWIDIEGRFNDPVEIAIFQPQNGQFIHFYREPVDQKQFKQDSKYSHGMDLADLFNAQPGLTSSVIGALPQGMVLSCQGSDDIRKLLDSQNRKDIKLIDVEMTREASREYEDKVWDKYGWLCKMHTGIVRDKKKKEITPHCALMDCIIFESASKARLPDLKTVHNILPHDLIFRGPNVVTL

`c1ccc2nc(-c3ccc4c(c3)OCO4)ccc2c1`: the Potency entry in assay [1], in assay [2], in assay [3] and in assay [4] was “inactive” throughout.

Consider `CC(C)(O)c1cc2nc(-c3cnc(N)nc3)nc(N3CCOCC3)c2s1`, for which the Potency in assay [1] is 385 nM (active); in assay [2], 193 nM (active); in assay [3], 769 nM (active); in assay [4], 611 nM (active).

As to `c1ccc2c3c([nH]c2c1)C1(CCCCC1)NCC3`, the Potency entry in assay [1], in assay [2], in assay [3] and in assay [4] was “inactive” in each case.

With `C/C=C/c1ccc2oc(-c3ccc(O)cc3)c(C)c2c1`, the Potency entry in assay [1], in assay [2], in assay [3] and in assay [4] was “inactive” in each case.

Take `Cc1c(O)cccc1C(=O)N[C@@H](CSc1ccccc1)[C@H](O)CN1C[C@H]2CCCC[C@@H]2C[C@@H]1C(=O)NC(C)(C)C`: the Potency result in assay [1], in assay [2], in assay [3] and in assay [4] was “inactive” throughout.

In the case of `COc1cc2c(OC(C)=O)c3c(c(-c4ccc5c(c4)OCO5)c2cc1OC)C(=O)OC3`, the Potency result in assay [1], in assay [2], in assay [3] and in assay [4] was “inactive” each time.

Turning to `COc1ccc(C=CC(=O)c2ccc(OC)c(OC)c2O)cc1OC`, the Potency result in assay [1], in assay [2], in assay [3] and in assay [4] was “inactive” each time.

Turning to `CNC(=O)c1cccc(-c2ccc3c(N4CCOC[C@H]4C)nc(N4CCOC[C@H]4C)nc3n2)c1`, the Potency in assay [1] is 137 nM (active); in assay [2], 137 nM (active); in assay [3], 153 nM (active); in assay [4], 137 nM (active).

In the case of `COC(=O)C1C(O)CC2CCC1N2C` (stereo not given), the Potency entry in assay [1], in assay [2], in assay [3] and in assay [4] was “inactive” throughout.

In the case of `CSCCCN=C=S`, the Potency entry in assay [1], in assay [2], in assay [3] and in assay [4] was “inactive” in each case.

Turning to `C=C1C[C@]23CC[C@H]4C(CO)(CO)C[C@@H](O)C[C@@]4(C)[C@@H]2CC[C@H]1C3`, the Potency result in assay [1], in assay [2], in assay [3] and in assay [4] was “inactive” in each case.

Turning to `CO[C@H]1C=CO[C@@]2(C)Oc3c(C)c(O)c4c(O)c(c5c(c4c3C2=O)NC2(CCN(CC(C)C)CC2)N=5)=NC(=O)C(C)=CC=C[C@H](C)[C@H](O)[C@@H](C)[C@@H](O)[C@@H](C)[C@H](OC(C)=O)[C@H]1C`, the Potency result in assay [1], in assay [2], in assay [3] and in assay [4] was “inactive” each time.

Take `OCCC(O)CO` (stereo not given): the Potency entry in assay [1], in assay [2], in assay [3] and in assay [4] was “inactive” each time.

For `Cc1nc(C)c(C)nc1C`, the Potency result in assay [1], in assay [2], in assay [3] and in assay [4] was “inactive” each time.

Consider `CO[C@H]1C=CCCC=CC(=O)O[C@H]([C@H](C)C(=O)CCCC2CC(=O)NC(=O)C2)C(C)=C[C@@H](C)[C@@H]1O`, for which the Potency result in assay [1], in assay [2], in assay [3] and in assay [4] was “inactive” throughout.

`CC1=CCC2C(C1)C2(C)C` (stereo not given): the Potency result in assay [1], in assay [2], in assay [3] and in assay [4] was “inactive” each time.

As to `COc1ccc(C2Sc3ccccc3N(CCN(C)C)C(=O)C2OC(C)=O)cc1` (stereo not given), the Potency entry in assay [1], in assay [2], in assay [3] and in assay [4] was “inactive” throughout.

In the case of `COc1n[nH]c2nncnc12`, the Potency entry in assay [1], in assay [2], in assay [3] and in assay [4] was “inactive” throughout.

Turning to `C/C=C(\C)C(=O)O[C@@H]([C@H](O)c1cc2ccc(=O)oc2cc1OC)C(C)(C)O`, the Potency result in assay [1], in assay [2], in assay [3] and in assay [4] was “inactive” throughout.

For `O=C(c1ccc(F)cc1)N1CCC[C@H](c2nc(-c3ccc(F)cc3)no2)C1`, the Potency entry in assay [1], in assay [2], in assay [3] and in assay [4] was “inactive” throughout.

Regarding `O=c1c(-c2ccc(O)cc2)coc2cc(OC3OC(CO)C(O)C(O)C3O)ccc12` (stereo not given), the Potency entry in assay [1], in assay [2], in assay [3] and in assay [4] was “inactive” in each case.

For `COc1ccc(OC)cc1`, the Potency entry in assay [1], in assay [2], in assay [3] and in assay [4] was “inactive” each time.

For the compound `SC1CCCC1`, the Potency result in assay [1], in assay [2], in assay [3] and in assay [4] was “inactive” in each case.

Turning to `CC(C=O)Cc1ccc(C(C)C)cc1` (stereo not given), the Potency result in assay [1], in assay [2], in assay [3] and in assay [4] was “inactive” each time.

For the compound `COC(=O)c1ccccc1-n1c(C)nc2ccccc2c1=O`, the Potency result in assay [1], in assay [2], in assay [3] and in assay [4] was “inactive” in each case.

For `COc1cc(O)c2c(=O)c3c(O[C@H]4O[C@@H](CO)[C@H](O)[C@@H](O)[C@@H]4O)ccc(O)c3oc2c1`, the Potency entry in assay [1], in assay [2], in assay [3] and in assay [4] was “inactive” each time.

For the compound `C=C(C)[C@]12C[C@@H](C)[C@@]34O[C@](Cc5ccccc5)(O[C@@H]1[C@@H]3C=C(COC(=O)Cc1ccc(O)c(OC)c1)C[C@]1(O)C(=O)C(C)=C[C@@H]41)O2`, the Potency entry in assay [1], in assay [2], in assay [3] and in assay [4] was “inactive” in each case.

With `CON(C)C(=O)N1N=C(c2cc(F)ccc2F)S[C@]1(CCCN)c1ccccc1`, the Potency result in assay [1], in assay [2], in assay [3] and in assay [4] was “inactive” throughout.

Turning to `OC[C@H]1O[C@@H]2O[C@H]3[C@H](O)[C@@H](O)[C@@H](O[C@H]4[C@H](O)[C@@H](O)[C@@H](O[C@H]5[C@H](O)[C@@H](O)[C@@H](O[C@H]6[C@H](O)[C@@H](O)[C@@H](O[C@H]7[C@H](O)[C@@H](O)[C@@H](O[C@H]8[C@H](O)[C@@H](O)[C@@H](O[C@H]9[C@H](O)[C@@H](O)[C@@H](O[C@H]1[C@H](O)[C@H]2O)O[C@@H]9CO)O[C@@H]8CO)O[C@@H]7CO)O[C@@H]6CO)O[C@@H]5CO)O[C@@H]4CO)O[C@@H]3CO`, the Potency result in assay [1], in assay [2], in assay [3] and in assay [4] was “inactive” in each case.

As to `NC1(C(=O)N[C@@H](CCO)c2ccc(Cl)cc2)CCN(c2ncnc3[nH]ccc23)CC1`, the Potency in assay [1] was 968 nM (active); in assay [2], 385 nM (active); in assay [3] it was 611 nM (active); in assay [4], 1720 nM (active).
